The text below walks through data of ChEMBL document CHEMBL5606460, “ASAP - DENV-2 NS2B-NS3 protease fluorescence single point” (2024).

About 110 (5.5%) of roughly 2,000 compounds showed an effect of 50% or more. Many of the other results were omitted from the sample, so strong results are more common in it than they were.

In the experiment the target is Genome polyprotein (dengue virus type 2) (UniProt P29990).
The mark [1] stands for this setting: Thailand/16681/1984, Concentration 25.0 uM, Number of replicates 1.0.

For the molecule `NS(=O)(=O)c1cccc(CN2CC[C@H](c3c[nH]c4ccccc34)C2)c1`, the inhibition – broadly, the change of the read-out against control, counted positive when it falls – is, setting by setting: (Thailand/16681/1984, Concentration 49.5 uM, Number of replicates 2.0, Standard deviation 1.1633260593891446 %) -1.78%; (Thailand/16681/1984, Concentration 99.01 uM, Number of replicates 2.0, Standard deviation 1.588607527736017 %) 0.04%; (Thailand/16681/1984, Concentration 198.0 uM, Number of replicates 2.0, Standard deviation 1.7864683947344713 %) 2.15%.

For the molecule `Cc1cc(CO)c2cccc(Cc3ccccc3C(=O)Nc3nonc3C(N)=O)c2n1`, the inhibition by setting is: (Thailand/16681/1984, Concentration 49.95 uM, Number of replicates 2.0, Standard deviation 0.20481615067396447 %) 9.42%; (Thailand/16681/1984, Concentration 99.9 uM, Number of replicates 2.0, Standard deviation 0.252245853764608 %) 28.4%. Regarding `Cc1cc(CO)c2cccc(Cc3ccccc3C(=O)Nc3cccc(C(N)=O)c3)c2n1`, the inhibition (Thailand/16681/1984, Concentration 49.95 uM, Number of replicates 2.0, Standard deviation 0.1803817681308647 %) was 4.23% and the inhibition (Thailand/16681/1984, Concentration 99.9 uM, Number of replicates 2.0, Standard deviation 0.18828716821235608 %) was determined as 9.06%. For `Cc1cc(CO)c2cccc(Cc3ccccc3NC(=O)Cc3cccc(CN)c3)c2n1`, the inhibition was -0.82% (Thailand/16681/1984, Concentration 49.95 uM, Number of replicates 2.0, Standard deviation 1.4858035354408357 %) and 5.26% (Thailand/16681/1984, Concentration 99.9 uM, Number of replicates 2.0, Standard deviation 1.2081673980721888 %). Regarding `Cc1cc(CO)c2cccc(CC(=O)Nc3cccc(C(N)=O)c3)c2n1`, the inhibition (Thailand/16681/1984, Concentration 49.95 uM, Number of replicates 2.0, Standard deviation 0.3351031861891448 %) turned out to be 71.5% and the inhibition (Thailand/16681/1984, Concentration 99.9 uM, Number of replicates 2.0, Standard deviation 0.3101738310571331 %) is 94.2%. Consider `Cc1cc(CO)c2cccc(Cc3cccc(C(=O)Nc4nonc4C(N)=O)c3)c2n1`, for which the inhibition was 23.4% (Thailand/16681/1984, Concentration 49.95 uM, Number of replicates 2.0, Standard deviation 1.9942580477177279 %) and 73% (Thailand/16681/1984, Concentration 99.9 uM, Number of replicates 2.0, Standard deviation 1.5142007227316114 %). Turning to `Cc1cc(CO)c2cccc(Cc3cccc(C(=O)Nc4cccc(C(N)=O)c4)c3)c2n1`, the inhibition by setting is: (Thailand/16681/1984, Concentration 49.95 uM, Number of replicates 2.0, Standard deviation 0.8487279472032775 %) 0.063%; (Thailand/16681/1984, Concentration 99.9 uM, Number of replicates 2.0, Standard deviation 0.25943340872226184 %) 4.4%. In the case of `Cc1cc(CO)c2cccc(Nc3nonc3C(N)=O)c2n1`, the inhibition by setting is: (Thailand/16681/1984, Concentration 49.95 uM, Number of replicates 2.0, Standard deviation 1.5271718368293243 %) 11%; (Thailand/16681/1984, Concentration 99.9 uM, Number of replicates 2.0, Standard deviation 3.697399383401008 %) 23.8%. In the case of `Cc1cc(CO)c2cccc(Cc3cccc(C(=O)Nc4cc(O)[nH]n4)c3)c2n1`, the inhibition (Thailand/16681/1984, Concentration 49.95 uM, Number of replicates 2.0, Standard deviation 1.1139101860624252 %) stood at 16.1% and the inhibition (Thailand/16681/1984, Concentration 99.9 uM, Number of replicates 2.0, Standard deviation 0.5605490390974336 %) was 35%. `Cc1cc(CO)c2cccc(CC(=O)Nc3nonc3C(N)=O)c2n1`: the inhibition (Thailand/16681/1984, Concentration 49.95 uM, Number of replicates 2.0, Standard deviation 0.10454576349345478 %) worked out at 97.1% and the inhibition (Thailand/16681/1984, Concentration 99.9 uM, Number of replicates 2.0, Standard deviation 0.006921524049853062 %) amounted to 99%. Regarding `O=Cc1ccc(N2CCC(C(=O)NCc3ccc(C(F)(F)F)nc3)CC2)cc1`, the inhibition under setting [1] was determined as 14.9%.

For the molecule `CC(C)(CO)NC(=O)c1cc(Cl)cc(OCc2ccccn2)c1`, the inhibition is -3.57% (Thailand/16681/1984, Concentration 49.5 uM, Number of replicates 2.0, Standard deviation 3.9117339361958243 %); -3.56% (Thailand/16681/1984, Concentration 99.01 uM, Number of replicates 2.0, Standard deviation 3.9139588683287148 %); -2.33% (Thailand/16681/1984, Concentration 198.0 uM, Number of replicates 2.0, Standard deviation 3.978479645326132 %). As for `O=Cc1ccc(N2CCC(C(=O)N3CCS[C@H]3c3ccc([N+](=O)[O-])cc3)CC2)cc1`, under setting [1], the inhibition came out at 10.8%.

On to `CNC(=O)c1cc(Cl)ccc1NS(=O)(=O)c1ccc(Cn2cncn2)cc1`, for which the inhibition runs as follows: (Thailand/16681/1984, Concentration 49.5 uM, Number of replicates 2.0, Standard deviation 0.7766096317793165 %) -1.89%; (Thailand/16681/1984, Concentration 99.01 uM, Number of replicates 2.0, Standard deviation 1.2995063622910579 %) -0.333%; (Thailand/16681/1984, Concentration 198.0 uM, Number of replicates 2.0, Standard deviation 1.6197418261994996 %) 2.7%. Consider `CS(=O)(=O)N1CCC(NC(=O)C2CCN(c3ccc(C=O)cc3)CC2)CC1`, for which the inhibition under setting [1] was determined as 12%. On the same count and under the same terms, under `O=Cc1ccc(N2CCC(C(=O)Nc3ncnc(Cl)c3Cl)CC2)cc1` stands 10.5%; under `C=CCN(Cc1cccc(OC)c1)C(=O)C1CCN(c2ccc(C=O)cc2)CC1`, 13.3%. The same measure, in the same setting: under `Cc1ccc(NC(=O)C2CCN(c3ccc(C=O)cc3)CC2)cc1I` stands 9.87%.

Regarding `Cc1cc(CO)c2cccc(Cc3ccccc3NC(=O)Cc3nnc(C)[nH]3)c2n1`, the inhibition is 2.09% (Thailand/16681/1984, Concentration 49.95 uM, Number of replicates 2.0, Standard deviation 1.0489246346930539 %) and 10.7% (Thailand/16681/1984, Concentration 99.9 uM, Number of replicates 2.0, Standard deviation 0.8121374020252716 %).

Consider `O=Cc1ccc(N2CCC(C(=O)NCc3ccc(-c4ccccn4)cc3)CC2)cc1`, for which the inhibition under setting [1] is 6.55%. `CC(=O)N[C@@H](CCCN)C(=O)Nc1ccccc1Cc1cccc2c(CO)cc(C)nc12`: the inhibition by setting is: (Thailand/16681/1984, Concentration 49.95 uM, Number of replicates 2.0, Standard deviation 1.2344771467866291 %) -4.07%; (Thailand/16681/1984, Concentration 99.9 uM, Number of replicates 2.0, Standard deviation 0.6037374205287288 %) 4.36%. Take `CC(=O)N[C@@H](CCCCN)C(=O)Nc1cccc2c(CO)cc(C)nc12`: the inhibition was found to be 35.5% (Thailand/16681/1984, Concentration 49.95 uM, Number of replicates 2.0, Standard deviation 0.7189645441339965 %) and 97.4% (Thailand/16681/1984, Concentration 99.9 uM, Number of replicates 2.0, Standard deviation 0.1513618084697797 %).

As for `CC(=O)N[C@@H](Cc1ccc(CN)cc1)C(=O)Nc1cccc2c(CO)cc(C)nc12`, the inhibition runs as follows: (Thailand/16681/1984, Concentration 49.95 uM, Number of replicates 2.0, Standard deviation 0.08390662036506401 %) 24.9%; (Thailand/16681/1984, Concentration 99.9 uM, Number of replicates 2.0, Standard deviation 0.3339864632910001 %) 96.3%. Take `CC(=O)N[C@@H](Cc1ccc(O)cc1)C(=O)Nc1cccc2c(CO)cc(C)nc12`: the inhibition (Thailand/16681/1984, Concentration 49.95 uM, Number of replicates 2.0, Standard deviation 2.4752459751189644 %) was -9.17% and the inhibition (Thailand/16681/1984, Concentration 99.9 uM, Number of replicates 2.0, Standard deviation 3.123465853915667 %) is -9.54%. As for `CC(=O)N[C@@H](CCCCN)C(=O)Nc1ccccc1Cc1cccc2c(CO)cc(C)nc12`, the inhibition was -5.54% (Thailand/16681/1984, Concentration 49.95 uM, Number of replicates 2.0, Standard deviation 0.842601818478522 %) and 1.8% (Thailand/16681/1984, Concentration 99.9 uM, Number of replicates 2.0, Standard deviation 0.16339684106206548 %). For `CC(=O)N[C@@H](CCCN)C(=O)Nc1cccc2c(CO)cc(C)nc12`, the inhibition (Thailand/16681/1984, Concentration 99.9 uM, Number of replicates 2.0, Standard deviation 2.7664513641226787 %) amounted to 9.57%.
